Targets with a hit are over-represented here; the source holds about 8,800 in all. About 0.5% of all pairs of compound and target were hits. Unmarked numbers belong to inactive results.
Each target was assayed with CC(=O)c1cnc2ccc(-c3cc(Cl)c(O)c(Cl)c3)nc2c1N[C@H]1CC[C@H](CN(C)C)CC1 (assay: log2 fold change, soluble protein after heating vs DMSO (PISA); higher = thermal stabilisation; K562 lysate, 10 uM; active = over 0.2 and 3.5 SD of the protein, either way, in both replicates (recomputed)).
Summary of the method: (§1)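 Quantification was by TMTpro 16plex LC-MS/MS with equalised channel sums, applied to the supernatant after 21,000xg for 90 min. Samples were crude K562 extract at 1 mg/mL protein in PBS pH 7.4 with 1 mM MgCl2, treated with 10 μM compound for 30 min, heated for 3 min across 48°C-58°C, pooled and brought to 0.5% NP-40 at 4°C. Values are log-two fold changes in thermal stability relative to solvent controls, from duplicates.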

UniProt Q6UWP2, sequence (Q6UWP2 whole entry, looked up): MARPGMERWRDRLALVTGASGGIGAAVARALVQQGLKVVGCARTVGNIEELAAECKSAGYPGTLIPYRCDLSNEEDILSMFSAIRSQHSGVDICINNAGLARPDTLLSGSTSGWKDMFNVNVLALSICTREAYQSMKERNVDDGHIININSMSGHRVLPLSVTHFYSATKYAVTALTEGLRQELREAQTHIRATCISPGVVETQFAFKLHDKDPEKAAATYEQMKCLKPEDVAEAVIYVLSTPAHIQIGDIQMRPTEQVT
UniProt Q14746, sequence (Q14746 whole entry, looked up): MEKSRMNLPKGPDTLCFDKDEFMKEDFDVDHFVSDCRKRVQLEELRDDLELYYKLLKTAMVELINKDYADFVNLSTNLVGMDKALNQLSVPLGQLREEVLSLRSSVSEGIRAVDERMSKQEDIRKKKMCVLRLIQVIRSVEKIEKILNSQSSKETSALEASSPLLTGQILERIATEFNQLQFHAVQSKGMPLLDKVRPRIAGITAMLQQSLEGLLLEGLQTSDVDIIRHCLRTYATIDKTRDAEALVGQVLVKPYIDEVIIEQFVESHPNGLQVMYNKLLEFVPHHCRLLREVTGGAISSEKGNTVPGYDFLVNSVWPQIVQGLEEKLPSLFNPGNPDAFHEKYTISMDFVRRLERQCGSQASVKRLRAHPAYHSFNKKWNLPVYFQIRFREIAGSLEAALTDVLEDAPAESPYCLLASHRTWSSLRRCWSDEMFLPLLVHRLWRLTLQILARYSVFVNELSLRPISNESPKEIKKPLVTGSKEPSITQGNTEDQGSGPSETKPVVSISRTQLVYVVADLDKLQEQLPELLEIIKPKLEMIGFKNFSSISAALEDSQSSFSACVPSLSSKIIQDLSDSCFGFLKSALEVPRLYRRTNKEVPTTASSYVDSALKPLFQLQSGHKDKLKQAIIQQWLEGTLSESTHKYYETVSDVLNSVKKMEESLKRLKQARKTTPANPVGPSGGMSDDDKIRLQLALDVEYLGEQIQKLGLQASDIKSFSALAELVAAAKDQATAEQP
UniProt Q9H4E7, sequence (Q9H4E7 whole entry, looked up): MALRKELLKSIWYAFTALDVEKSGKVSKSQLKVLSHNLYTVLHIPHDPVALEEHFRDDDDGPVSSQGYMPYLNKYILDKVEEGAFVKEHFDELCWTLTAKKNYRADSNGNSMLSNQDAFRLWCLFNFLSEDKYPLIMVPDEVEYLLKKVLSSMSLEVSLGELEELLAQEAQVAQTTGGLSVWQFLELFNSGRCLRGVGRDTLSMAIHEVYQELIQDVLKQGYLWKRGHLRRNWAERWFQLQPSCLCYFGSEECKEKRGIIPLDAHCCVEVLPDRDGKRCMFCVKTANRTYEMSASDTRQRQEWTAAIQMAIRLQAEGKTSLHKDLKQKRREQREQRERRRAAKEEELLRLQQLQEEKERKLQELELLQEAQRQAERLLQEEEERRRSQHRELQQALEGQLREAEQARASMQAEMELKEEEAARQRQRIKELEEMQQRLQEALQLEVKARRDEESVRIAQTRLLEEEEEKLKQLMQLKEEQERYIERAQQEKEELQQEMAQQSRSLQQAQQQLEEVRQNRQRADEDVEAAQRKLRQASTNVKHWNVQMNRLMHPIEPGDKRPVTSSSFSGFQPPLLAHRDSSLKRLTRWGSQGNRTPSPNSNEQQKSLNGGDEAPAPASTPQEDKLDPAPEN
UniProt Q14008, sequence (Q14008 whole entry, looked up): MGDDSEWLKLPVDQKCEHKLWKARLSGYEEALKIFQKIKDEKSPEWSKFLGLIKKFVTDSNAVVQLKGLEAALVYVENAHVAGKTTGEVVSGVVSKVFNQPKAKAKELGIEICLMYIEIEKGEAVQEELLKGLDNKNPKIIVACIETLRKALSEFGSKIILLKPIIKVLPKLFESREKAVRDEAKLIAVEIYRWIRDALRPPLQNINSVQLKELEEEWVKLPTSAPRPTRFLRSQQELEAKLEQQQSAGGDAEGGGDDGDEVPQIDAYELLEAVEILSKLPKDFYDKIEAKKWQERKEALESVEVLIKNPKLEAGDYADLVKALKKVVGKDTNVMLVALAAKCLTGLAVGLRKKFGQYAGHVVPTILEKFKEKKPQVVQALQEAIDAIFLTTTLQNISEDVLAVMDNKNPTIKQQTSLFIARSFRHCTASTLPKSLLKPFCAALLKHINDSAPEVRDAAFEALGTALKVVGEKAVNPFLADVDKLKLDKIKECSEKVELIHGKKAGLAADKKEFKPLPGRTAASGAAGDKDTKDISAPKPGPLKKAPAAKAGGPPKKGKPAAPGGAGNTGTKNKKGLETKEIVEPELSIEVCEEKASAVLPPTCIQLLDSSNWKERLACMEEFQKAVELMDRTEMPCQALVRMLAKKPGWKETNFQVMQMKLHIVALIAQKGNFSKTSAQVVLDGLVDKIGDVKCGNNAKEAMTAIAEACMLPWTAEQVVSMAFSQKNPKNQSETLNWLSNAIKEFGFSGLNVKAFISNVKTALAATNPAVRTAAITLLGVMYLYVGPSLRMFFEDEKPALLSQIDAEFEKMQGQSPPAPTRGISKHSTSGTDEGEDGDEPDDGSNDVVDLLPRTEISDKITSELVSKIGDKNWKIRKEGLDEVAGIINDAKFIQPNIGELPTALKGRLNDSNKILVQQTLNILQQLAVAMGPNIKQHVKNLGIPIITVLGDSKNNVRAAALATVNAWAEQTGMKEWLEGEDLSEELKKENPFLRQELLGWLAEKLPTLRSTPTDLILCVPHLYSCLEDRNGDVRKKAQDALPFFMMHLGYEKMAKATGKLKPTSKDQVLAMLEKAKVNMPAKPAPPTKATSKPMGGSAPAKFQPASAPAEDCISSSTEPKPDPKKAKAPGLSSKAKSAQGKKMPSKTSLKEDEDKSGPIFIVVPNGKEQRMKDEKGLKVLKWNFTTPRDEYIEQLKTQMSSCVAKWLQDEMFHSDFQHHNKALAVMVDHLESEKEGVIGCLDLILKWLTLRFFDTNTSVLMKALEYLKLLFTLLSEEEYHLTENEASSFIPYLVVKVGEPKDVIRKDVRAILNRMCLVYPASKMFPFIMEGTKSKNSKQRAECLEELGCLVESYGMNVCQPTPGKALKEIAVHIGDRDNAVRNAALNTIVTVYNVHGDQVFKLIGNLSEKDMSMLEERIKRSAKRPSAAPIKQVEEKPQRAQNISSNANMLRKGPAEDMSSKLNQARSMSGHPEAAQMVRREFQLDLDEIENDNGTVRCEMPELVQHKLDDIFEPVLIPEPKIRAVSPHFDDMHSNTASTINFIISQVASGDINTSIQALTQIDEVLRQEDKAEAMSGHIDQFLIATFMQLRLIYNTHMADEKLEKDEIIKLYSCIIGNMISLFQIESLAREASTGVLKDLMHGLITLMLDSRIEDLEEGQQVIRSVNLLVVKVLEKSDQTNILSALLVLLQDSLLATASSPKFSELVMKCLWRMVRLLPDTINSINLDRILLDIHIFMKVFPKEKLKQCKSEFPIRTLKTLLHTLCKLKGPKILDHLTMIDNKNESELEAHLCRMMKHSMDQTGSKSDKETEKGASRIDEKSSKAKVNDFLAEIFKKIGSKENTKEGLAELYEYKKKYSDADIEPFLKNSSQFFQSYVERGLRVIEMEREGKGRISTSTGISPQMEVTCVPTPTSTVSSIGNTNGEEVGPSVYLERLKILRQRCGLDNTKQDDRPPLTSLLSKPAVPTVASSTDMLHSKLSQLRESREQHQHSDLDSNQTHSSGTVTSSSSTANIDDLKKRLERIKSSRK
UniProt Q9NZN8, sequence (Q9NZN8 whole entry, looked up): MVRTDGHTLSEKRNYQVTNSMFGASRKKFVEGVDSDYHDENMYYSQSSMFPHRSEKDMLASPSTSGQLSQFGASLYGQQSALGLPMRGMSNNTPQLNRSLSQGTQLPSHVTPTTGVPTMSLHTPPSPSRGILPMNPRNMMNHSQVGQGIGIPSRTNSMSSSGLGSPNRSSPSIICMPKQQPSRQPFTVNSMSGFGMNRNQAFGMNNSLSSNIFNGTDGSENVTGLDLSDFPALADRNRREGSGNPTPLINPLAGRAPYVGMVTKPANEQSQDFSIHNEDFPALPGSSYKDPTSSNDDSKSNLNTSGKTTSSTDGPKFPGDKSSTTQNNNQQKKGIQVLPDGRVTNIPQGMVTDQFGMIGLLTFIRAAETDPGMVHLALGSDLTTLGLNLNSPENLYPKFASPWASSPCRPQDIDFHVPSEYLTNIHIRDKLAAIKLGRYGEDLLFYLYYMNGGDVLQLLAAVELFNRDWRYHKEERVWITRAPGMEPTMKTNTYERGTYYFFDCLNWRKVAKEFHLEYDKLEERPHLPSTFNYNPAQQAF
UniProt P06732, sequence (P06732 whole entry, looked up): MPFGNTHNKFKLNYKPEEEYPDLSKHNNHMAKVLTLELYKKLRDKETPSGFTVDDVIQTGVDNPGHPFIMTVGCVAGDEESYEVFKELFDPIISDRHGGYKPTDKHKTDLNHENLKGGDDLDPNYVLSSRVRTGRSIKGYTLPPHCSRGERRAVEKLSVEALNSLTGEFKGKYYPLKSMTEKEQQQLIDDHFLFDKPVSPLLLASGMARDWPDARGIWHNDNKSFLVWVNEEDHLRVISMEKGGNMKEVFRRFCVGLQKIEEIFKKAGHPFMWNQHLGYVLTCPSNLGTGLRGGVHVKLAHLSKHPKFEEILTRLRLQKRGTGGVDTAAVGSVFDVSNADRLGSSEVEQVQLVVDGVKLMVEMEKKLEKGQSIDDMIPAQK
UniProt P61923, sequence (P61923 whole entry, looked up): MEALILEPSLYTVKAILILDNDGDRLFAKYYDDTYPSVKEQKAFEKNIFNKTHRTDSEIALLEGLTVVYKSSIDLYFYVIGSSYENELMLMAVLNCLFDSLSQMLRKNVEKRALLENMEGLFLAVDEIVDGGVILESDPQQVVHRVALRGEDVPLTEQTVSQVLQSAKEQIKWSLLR
UniProt P61024, sequence (P61024 whole entry, looked up): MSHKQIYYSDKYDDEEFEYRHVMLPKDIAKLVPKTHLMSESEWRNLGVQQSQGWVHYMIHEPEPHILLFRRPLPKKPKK
UniProt P04080, sequence (P04080 whole entry, looked up): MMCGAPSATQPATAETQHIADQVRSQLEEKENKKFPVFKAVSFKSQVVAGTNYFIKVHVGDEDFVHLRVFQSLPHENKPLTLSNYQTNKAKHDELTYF

In order of rising log2 fold change:
1. CXXC1 isoform 2 (UniProt Q9P0U4)  -0.078
2. DGCR8 (UniProt Q8WYQ5)  -0.049
3. CSTB (UniProt P04080)  -0.047
4. DMAC2L (UniProt Q99766)  -0.046
5. COG5 isoform 2 (UniProt Q9UP83)  -0.036
6. CYP51A1 (UniProt Q16850)  -0.025
7. COL6A5 (UniProt A8TX70)  -0.023
8. COG2 (UniProt Q14746)  -0.023
9. DCP1A (UniProt Q9NPI6)  -0.016
10. DOCK8 (UniProt Q8NF50)  -0.012
11. DOCK7 (UniProt Q96N67)  -0.009
12. CKAP5 (UniProt Q14008)  -0.008
13. DHRS11 (UniProt Q6UWP2)  -0.008
14. DEF6 (UniProt Q9H4E7)  -0.007
15. DCP2 (UniProt Q8IU60)  -0.005
16. CSDE1 isoform 4 (UniProt O75534)  -0.003
17. CSTF2 (UniProt P33240)  -0.001
18. CTNND1 isoform 3 (UniProt O60716)  0.001
19. CIP2A (UniProt Q8TCG1)  0.001
20. CHORDC1 (UniProt Q9UHD1)  0.004
21. COG6 (UniProt Q9Y2V7)  0.005
22. DDX54 isoform 2 (UniProt Q8TDD1)  0.006
23. COPZ1 isoform 4 (UniProt P61923)  0.007
24. CKS1B (UniProt P61024)  0.01
25. CNOT6L (UniProt Q96LI5)  0.015
26. CXorf38 (UniProt Q8TB03)  0.015
27. DNAJC1 (UniProt Q96KC8)  0.018
28. COQ9 (UniProt O75208)  0.023
29. CMIP (UniProt Q8IY22)  0.024
30. CNOT2 (UniProt Q9NZN8)  0.037
31. CHUK (UniProt O15111)  0.04
32. CMPK2 (UniProt Q5EBM0)  0.045
33. CKM (UniProt P06732)  0.056
34. DENND6A (UniProt Q8IWF6)  0.064

With CSNK2A1 (UniProt P68400) the log2 fold change was 0.468 (active).

Each target was assayed with CC(C)(C)Cn1c(N)nc2ccc(-c3[nH]c(C(C)(C)C)nc3-c3ccc(F)cc3)nc21 [ralimetinib] in the same assay as above.
Summary of the method: as §1

In order of falling log2 fold change:
1. DEF6 (UniProt Q9H4E7)  0.098
2. DOCK7 (UniProt Q96N67)  0.077
3. COG5 isoform 2 (UniProt Q9UP83)  0.074
4. DCP2 (UniProt Q8IU60)  0.067
5. CHUK (UniProt O15111)  0.063
6. DENND6A (UniProt Q8IWF6)  0.052
7. CIP2A (UniProt Q8TCG1)  0.052
8. CKM (UniProt P06732)  0.046
9. CNOT6L (UniProt Q96LI5)  0.037
10. DMAC2L (UniProt Q99766)  0.037
11. DDX54 isoform 2 (UniProt Q8TDD1)  0.036
12. CSTB (UniProt P04080)  0.03
13. DOCK8 (UniProt Q8NF50)  0.03
14. DHRS11 (UniProt Q6UWP2)  0.028
15. CSTF2 (UniProt P33240)  0.025
16. COG2 (UniProt Q14746)  0.017
17. CSDE1 isoform 4 (UniProt O75534)  0.017
18. COG6 (UniProt Q9Y2V7)  0.016
19. CNOT2 (UniProt Q9NZN8)  0.016
20. CKAP5 (UniProt Q14008)  0.015
21. COQ9 (UniProt O75208)  0.015
22. DGCR8 (UniProt Q8WYQ5)  0.014
23. CXXC1 isoform 2 (UniProt Q9P0U4)  0.013
24. DCP1A (UniProt Q9NPI6)  0.004
25. CSNK2A1 (UniProt P68400)  0.002
26. CMIP (UniProt Q8IY22)  0
27. COPZ1 isoform 4 (UniProt P61923)  0
28. DNAJC1 (UniProt Q96KC8)  -0.007
29. CXorf38 (UniProt Q8TB03)  -0.008
30. CHORDC1 (UniProt Q9UHD1)  -0.009
31. CMPK2 (UniProt Q5EBM0)  -0.012
32. CYP51A1 (UniProt Q16850)  -0.025
33. CTNND1 isoform 3 (UniProt O60716)  -0.058
34. COL6A5 (UniProt A8TX70)  -0.083
35. CKS1B (UniProt P61024)  -0.161
